Results: PubChem BioAssay (NCATS)
Values joined by “and” are separate entries in the source; they are usually repeats but may differ in a detail not shown here. Equal entries are not always repeated. Results filed as inconclusive are left out. Active and inactive are the calls of the source. The call rests on the fitted dose curve.
Potency means the concentration at half of the fitted maximal effect.

Assay: Primary qHTS to identify inhibitors of SARS-CoV-2 cell entry (AID 1645846); further: nearly all actives have a fitted effect of over 45% in size
Conditions: SARS-CoV-2 pseudovirus cell entry assay, luminescence; activity change, negative = inhibition: at 57.1 µM (top of the series) unless noted; series mostly up to 57.1 µM
Outline: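 Entry measured by luciferase signal 48 h after adding SARS-CoV-2-S pseudotyped MLV particles to HEK293-ACE2 cells preincubated 1 h with compounds. Normalisation: bald particles and spike particles.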
In the case of `CCCCCN=C(N)N/N=C/c1c[nH]c2ccc(OC)cc12`, the Potency was 22.4 µM (active). Molecule `COC(=O)C1=C(C)NC(COC(N)=O)=C(C(=O)OC(C)C)C1c1cccc(Cl)c1Cl` (stereo unspecified) has an activity change, negative = inhibition of -3.4%. With `Oc1c(Cl)cc(Cl)c(Cl)c1Cc1c(O)c(Cl)cc(Cl)c1Cl` the Potency was 3.16 µM (active). For `CC1=C(CC(=O)O)c2cc(F)ccc2/C1=C\c1ccc(S(C)=O)cc1` (stereo unspecified), the Potency was “inactive”. In the case of `COc1ccc(CCN2CCC(Nc3nc4ccccc4n3Cc3ccc(F)cc3)CC2)cc1`, the Potency was 10 µM (active). In the case of `C1CCC(C(CC2CCCCN2)C2CCCCC2)CC1` (stereo unspecified), the Potency was 12.6 µM (active) and 17.8 µM (active). In the case of `CCOc1c(N2CCOCC2)cnn(C)c1=O`, the Potency was “inactive”. In the case of `Nc1ccc2cc3ccc(N)cc3nc2c1`, the Potency was 7.94 µM (active). In the case of `CCOCC(O)COc1ccc(NC(=O)CC[S+](C)C)cc1` (stereo unspecified), the Potency was “inactive” and the activity change, negative = inhibition was -2.31%. In the case of `O=C(NOCC1CC1)c1ccc(F)c(F)c1Nc1ccc(I)cc1Cl`, the Potency was 31.6 µM (active). With `N/C(=N\N=C\c1ccc(Cl)cc1)N/N=C/c1ccc(Cl)cc1` the activity change, negative = inhibition was -80.5%. Work on `NCCNC(=O)c1ccc(Cl)cn1` yielded an activity change, negative = inhibition of -12.8%. In the case of `CCC(CN)=C(c1ccccc1)c1ccccc1`, the activity change, negative = inhibition was 2.6%. With `CCOC(=O)OCC/C(SC(=O)OCC)=C(\C)N(C=O)Cc1cnc(C)nc1N` the Potency was “inactive”. For `CCCCCCCCCCCCOCCOCCOCCOCCOCCOCCOCCOCCOCCO`, the Potency was 11.2 µM (active). In the case of `COc1ccc(-c2nc3ccc(C4=NNC(=O)CC4C)cc3[nH]2)cc1` (stereo unspecified), the activity change, negative = inhibition was -33%. For `CCN(CC)CC(=O)OCC(=O)[C@@]1(O)CC[C@H]2[C@@H]3CCC4=CC(=O)CC[C@]4(C)[C@H]3[C@@H](O)C[C@@]21C`, the Potency was “inactive”. With `O=c1c(-c2ccccc2)c1-c1ccccc1` the Potency was 31.6 µM (active). In the case of `CCN(CC)C(=O)C1CN2CCc3cc(OC)c(OC)cc3C2CC1OC(C)=O` (stereo unspecified), the Potency was “inactive”. In the case of `CCCCc1ccc2nc(NC(=O)OC)[nH]c2c1`, the activity change, negative = inhibition was -63.3%. In the case of `Clc1ccc(C(Cn2ccnc2)OCc2c(Cl)cccc2Cl)c(Cl)c1` (stereo unspecified), the Potency was 31.6 µM (active). With `CCCCCCc1ccc(O)cc1O` the activity change, negative = inhibition was -11.8%. For `CC1(C)O[C@@H]2C[C@H]3[C@@H]4CCC5=CC(=O)CC[C@]5(C)[C@@]4(F)[C@@H](O)C[C@]3(C)[C@]2(C(=O)CCl)O1`, the Potency was “inactive”. Molecule `CCCNC(C)(C)COC(=O)c1ccccc1` has an activity change, negative = inhibition of 3.38%. In the case of `CCCCCCCCCCCCCCCC[N+](C)(C)Cc1ccccc1`, the Potency was 17.8 µM (active). For `O=C(Oc1cccc2cccnc12)c1ccccc1`, the Potency was 8.91 µM (active). In the case of `CC(C)[C@@H]1CC[C@@H](C)CC1=O`, the Potency was “inactive”. In the case of `O=C(Nc1ccc([N+](=O)[O-])cc1Cl)c1cc(Cl)ccc1O`, the Potency was 2.51 µM (active) and 8.91 µM (active). For `CNC(=O)c1cnn(-c2nc(N)c3ncn([C@@H]4O[C@H](CO)[C@@H](O)[C@H]4O)c3n2)c1`, the Potency was “inactive”. With `CN(C)c1ccc(C(=C2C=CC(=[N+](C)C)C=C2)c2ccc(N(C)C)cc2)cc1` the Potency was 2.24 µM (active) and 2.51 µM (active). For `Nc1ccc(S(=O)(=O)Nc2cnc3ccccc3n2)cc1`, the Potency was “inactive”. In the case of `NC1(c2ccc(-c3nc4ccn5c(=O)[nH]nc5c4cc3-c3ccccc3)cc2)CCC1`, the Potency was 8.91 µM (active). For `CN(C)c1ccc(C(=C2C=CC(=[N+](C)C)C=C2)c2ccccc2)cc1`, the Potency was 4.47 µM (active). `C[N+](C)(C)CCCCCCCCCC[N+](C)(C)C` showed an activity change, negative = inhibition of -5.17%. With `CCCCCCCCCCCCCCCCCCNC(=O)OC1CCN(C(=O)OC[C@H](COC(=O)N(Cc2cccc[n+]2CC)C(=O)c2ccccc2OC)OC)CC1` the Potency was 10 µM (active). For `[O-][n+]1ccccc1SSc1cccc[n+]1[O-]`, the activity change, negative = inhibition was -95.2% [at 27.1 µM]. For `C[C@]12CCC(=O)C=C1[C@@H]1C[C@@H]1[C@H]1[C@@H]3[C@@H]4C[C@@H]4[C@@]4(CCC(=O)O4)[C@@]3(C)CC[C@@H]12`, the activity change, negative = inhibition was 0.82% and 2.72%. Molecule `CC1CC(=O)NN=C1c1ccc(NCC(C)(C)NCC(O)COc2cc(Cl)ccc2C#N)cc1` (stereo unspecified) has an activity change, negative = inhibition of -23.2%. With `CCN(CC)CCOc1ccc(Cc2ccccc2)cc1` the Potency was 25.1 µM (active). In the case of `CC(C)(C)C(=O)C(Oc1ccc(Cl)cc1)n1ccnc1` (stereo unspecified), the Potency was 20 µM (active).
